From PubChem BioAssay AID435019 (Southern Research Specialized Biocontainment Screening …, 2010)
Out of some 2,300 compounds screened, about 1,200 (52%) were called active. The set was probably picked from earlier hits. The list shows a part of the results. Entries with a potency or affinity are not part of this list. Values without a mark were called inactive. No rule for the calls is given here.

test: mammalian cell cytotoxicity, dose response, cytotoxicity control for M. tuberculosis inhibitor project (AID 435019); details: cytotoxicity counter-screen; series mostly up to 40 µM; viability: at the top concentration;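 also: 0% = background wells and 100% = vehicle-treated cells; lower values mean fewer viable cells so more cytotoxicity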

Row | Structure (SMILES) | viability
1 | COc1ccccc1N1CCN(/N=C/C(Cl)=C/c2ccccc2)CC1 | 84.9%
2 | OCCN(/C=N/c1nc(-c2ccc(Br)cc2)cs1)CCO | 91.9%
3 | CCOC(=O)c1cnc(SC2CCc3ccccc3C2=O)nc1N (configuration not stated) | 89.5%
4 | CCOC(=O)c1cc2cc3ccccc3cc2oc1=O | 95.8%
5 | CC(Oc1cc2oc(=O)c3c(c2cc1Cl)CCCC3)C(=O)NCc1ccccn1 (configuration not stated) | 81.3%
6 | CCOC(=O)C1CCN(c2cc3c(cc2NC(=O)c2ccccc2Cl)n(C)c(=O)n3C)CC1 | 95.7%
7 | CC1=NN(c2ccc(C)c(C)c2)C(=O)/C1=C\C=C\c1ccc([N+](=O)[O-])o1 | 96.5%
8 | CCN(CC(=O)NCc1cccs1)C(=O)c1ccc([N+](=O)[O-])o1 | 87.3%
9 | CC(C)=N/N=C1/NC(=O)C(Cc2ccccc2)S1 (configuration not stated) | 98.5%
10 | Cc1cc(Nc2ccccc2)c2c([N+](=O)[O-])ccc(C)c2n1 | 101%
11 | Cc1ccc(N/N=C/C=C/c2ccco2)cc1 | 94.5%
12 | O=c1c2cc(-c3ccccc3)sc2ncn1/N=C/c1ccco1 | 99.8%
13 | CCOC(=O)c1nc2sc3c(c2c(=O)[nH]1)CCC(C)C3 (configuration not stated) | 97.1%
14 | CCOC(=O)CCCNC(=O)COC(=O)c1cc(Br)c(Br)s1 | 100%
15 | CCOC(=O)CSc1nn(-c2ccccc2)c(=S)s1 | 97.1%
16 | CCOC(=O)CSc1nnc(SCCN2C(=O)c3ccccc3C2=O)s1 | 104%
17 | Cc1ccc2c(c1)C1C[N+](C)(CC(=O)c3ccc(Cl)cc3Cl)CCC1N2C(=O)c1ccc(F)cc1 (configuration not stated) | 90%
18 | COC(=O)COc1ccc(-c2ccccc2)cc1C=O | 91.1%
19 | CCCCCCCCSc1nnc(CSc2nc3nc(C)cc(C)n3n2)o1 | 93%
20 | Cc1cc(C)c2cc(C(=O)Nc3ccc(C)c(F)c3)[nH]c2c1 | 97.5%
21 | COC(=O)c1ccc(N/C(C)=C/C(=O)c2ccc(C)o2)cc1 | 95.1%
22 | Cc1ccccc1NC(=O)Cc1nc(COC(=O)/C=C/c2ccccc2)cs1 | 87.3%

Row | Structure (SMILES) | viability
23 | COC(=O)c1cc(/C=C/c2ccccc2)on1 | 103%
24 | N#Cc1c(SCC(N)=O)nsc1SCc1ccccc1Cl | 102%
25 | O=C(CN1CCN(c2nc(-c3ccc(F)cc3)cs2)CC1)NCc1ccc2c(c1)OCO2 | 82.4%
26 | CCCCOc1ccc(-c2nnn(C(C)C(=O)OCC)n2)cc1 (configuration not stated) | 94.5%
27 | Cc1cccc(N2CCN(CC(=O)Nc3nccs3)CC2)c1C | 83.5%
28 | CC1CCc2c(C(=O)Nc3nccs3)csc2C1 (configuration not stated) | 90%
29 | Nc1ccc2cc(Br)ccc2c1 | 89.6%
30 | COC(=O)c1ccc(N/N=C/c2cc([N+](=O)[O-])cc(OC)c2O)cc1 | 92.8%
31 | CC1CCN(C(=O)c2ccc(-c3ccccc3Cl)o2)CC1 | 82.7%
32 | COC(=O)Cc1ccc(NC(=O)c2ccc(Br)o2)cc1 | 90.5%
33 | CCOC(=O)CSCC(=O)N1CCC(Cc2ccccc2)CC1 | 96%
34 | Cc1cccc(OCC(=O)NNC(=O)c2cc3ccccc3oc2=O)c1 | 94%
35 | COc1ccc(OC(=O)c2cc3cc(Cl)ccc3oc2=O)cc1 | 106%
36 | Cn1c(SCc2ccccc2)nc(N)c(N=O)c1=O | 90.2%
37 | CCOc1ccc(N=CNc2ccc(OCC)cc2)cc1 | 102%
38 | CCOc1ccc(NC(=O)CSc2cn[nH]n2)cc1 | 97.2%
39 | Cc1ccc(C(=O)N/N=C/C=C/c2ccccc2)cc1 | 99.6%
40 | COc1ccc(OCCCC(=O)OC(C)C(=O)Nc2ccccc2[N+](=O)[O-])cc1 (configuration not stated) | 99.7%
41 | CCOC(=O)COn1c2c(c3c4no[n+]([O-])c4ccc31)CCCC2 | 92.7%
42 | Cc1cc(O)c(/C=N/Nc2cccc(Cl)c2)c(=O)o1 | 93.5%
43 | Cc1cc(=O)n2[nH]c(Nc3cccc(Cl)c3)nc2n1 | 83.3%
44 | COc1ccc(N2C(=O)C(Cl)=C(Nc3ccccc3O)C2=O)cc1 | 81%

Row | Structure (SMILES) | viability
45 | Nc1cnc(-c2ccccc2)nc1Cl | 84.9%
46 | COc1ccc2[nH]c(=O)c(CNc3cccc(C)c3)cc2c1 | 90.8%
47 | c1nc2n(n1)C1=C(CCCC1)C1(CCCCC1)N2 | 88.2%
48 | O=c1oc(-c2ccccc2[N+](=O)[O-])nc2ccccc12 | 99%
49 | CCOC(=O)c1ccc(NC(=S)NCCc2ccc(F)cc2)cc1 | 90.5%
50 | O=C(CCSc1ccc(Cl)cc1)NC12CC3CC(CC(C3)C1)C2 | 85.2%
51 | Cc1ccc(CN2C3CCCC2CC(NC(=S)NCc2ccccc2)C3)cc1 (configuration not stated) | 80.5%
52 | O=C(Oc1ccccc1)c1ccccc1OS(=O)(=O)c1ccccc1 | 92.2%
53 | Cc1cc(N2CCN(C(=O)Nc3ccccc3C#N)CC2)c2ccccc2n1 | 87.4%
54 | COc1cc(/C=C2\C(=O)N(c3ccc(S(N)(=O)=O)cc3)N=C2C)ccc1OC(=O)c1ccco1 | 95.2%
55 | CSc1nsc(SCC(=O)Nc2ccc(F)cc2F)n1 | 91.6%
56 | CC(OC(=O)c1cnc2ccccc2n1)c1ccccc1Cl (configuration not stated) | 94.4%
57 | Cc1nc(N2CCN(c3ccccn3)CC2)c2c(C)c(C(=O)N3CCN(c4ccc(F)cc4)CC3)sc2n1 | 81.2%
58 | CCOc1ccc(NC(C)c2cc(Cl)ccc2O)cc1 (configuration not stated) | 89.1%
59 | CCOc1ccc(-n2c(O)c(/C=N/Nc3nnc(C)c(=O)[nH]3)c3ccccc3c2=O)cc1 | 85.7%
60 | CCc1ccc(Nc2n[n+](C)c(-c3ccncc3)s2)cc1 | 89.4%
61 | Cc1nc2ccc(NC(=O)c3ccc([N+](=O)[O-])cc3[N+](=O)[O-])cc2s1 | 99.5%
62 | Cc1ccc(C(=O)Nc2ccc3c4c(cccc24)CC3)cc1[N+](=O)[O-] | 89.8%
63 | O=C1c2ccccc2CC1Sc1nnc(-c2ccncc2)o1 (configuration not stated) | 97.9%
64 | CC(C)NCC(O)c1ccc(O)c(O)c1 (configuration not stated) | 97.2%
65 | CSc1ccccc1C(=O)NC1CCSc2ccccc21 (configuration not stated) | 93.4%
66 | Cc1ccc(C)c(N/C(N)=N/c2nc(C)cc(C)n2)c1 | 80.5%

Row | Structure (SMILES) | viability
67 | CON(C)c1nc(C2CCCCC2)c2cc(C)ccc2n1 | 82.3%
68 | C/C=C(\C)C(=O)Nc1cccc(C2=NOC3(C2)C[C@H](C(N)=O)N(C(=O)c2cc([N+](=O)[O-])cc([N+](=O)[O-])c2)C3)c1 (some centres not stated) | 99.2%
69 | CC(C)CCNC(=O)C(c1ccc(O)cc1)N(C(=O)C1COc2ccccc2O1)c1cccc(O)c1 (configuration not stated) | 87.2%
70 | CCOC(=O)COc1ccc(/C=C2\NC(=S)N(CC)C2=O)cc1 | 90.3%
71 | Cc1cc2c(ccc3c2no[n+]3[O-])nn1 | 107%
72 | O=C(c1ccc(-c2cccc(C(F)(F)F)c2)o1)N1CCN(c2ccccc2O)CC1 | 98.3%
73 | COC(=O)C(C)Oc1ccc2c(c1)O/C(=C\c1ccco1)C2=O (configuration not stated) | 95.4%
74 | CCOC(=O)C(C)Oc1ccc(OCc2ccccc2)cc1 (configuration not stated) | 93.8%
75 | Cn1ccnc1-c1nnn(-c2ccc(Cl)c(Cl)c2)n1 | 101%
76 | CC12CCC(=O)N1C(C(=O)Nc1ccc(SC(F)F)cc1)CS2 (configuration not stated) | 97.2%
77 | CCn1cnc2sc(C(=O)Oc3ccc(Br)cc3)c(C)c2c1=O | 90.1%
78 | COc1ccc(NC(=O)CN(C)C(=O)c2n[nH]c3ccccc23)cc1 | 87.4%
79 | COc1ccccc1C1CC(c2ccc(Cl)cc2)Nc2ncnn21 (configuration not stated) | 80.5%
80 | CCN(CC)S(=O)(=O)c1cc(C(=O)Oc2cccc(-c3cnc4ccccc4n3)c2)ccc1Br | 93.8%
81 | Cc1ccc(-c2ccc(C3C(C#N)=C(N)Oc4n[nH]c(C)c43)o2)cc1 (configuration not stated) | 86.2%
82 | CCc1nnc(N/N=C/c2cc(C)c(C)cc2C)n1N | 98.8%
83 | COc1ccc(-c2nnn(CC(=O)OC3CCCCC3)n2)cc1OC | 102%
84 | CO[C@@H]1[C@@H](OC(N)=O)[C@@H](O)C(Oc2ccc3c(O)c(NC(=O)c4ccc(O)c(CC=C(C)C)c4)c(=O)oc3c2C)OC1(C)C (some centres not stated) | 86.3%
85 | O=C(COC(=O)C1=COCCO1)NCc1ccc(Cl)cc1 | 93.8%
86 | O=Cc1ccc2noc(-c3ccc(Cl)cc3)c2c1 | 94.2%
87 | O=S1(=O)CCC(N=Cc2ccc(-c3ccc(Cl)cc3)o2)C1 (configuration not stated) | 86.9%
88 | Cc1ccc2cc(C)c(N3CCN(c4ccccn4)CC3)nc2c1 | 86%

Row | Structure (SMILES) | viability
89 | Cc1ccc2[nH]c3c(c2c1)CN(C(=O)CN1CCN(c2ccccn2)CC1)CC3 | 82.1%
90 | Cc1cc(C)c2c(CN3CCN(Cc4ccccc4)CC3)cc(=O)oc2c1C | 84.9%
91 | C#CCOCCOCCOCCNc1nc(N2CCN(C(=O)C(Cc3ccc(O)cc3)n3cc(C(N)CC(C)C)nn3)CC2)nc(N2CCN(C(=O)C(Cc3cc4ccccc4[nH]3)n3cc(C(N)Cc4ccc(O)cc4)nn3)CC2)n1 (configuration not stated) | 95.6%
92 | CC1(C)CN(c2ccccc2)N(C(=O)c2ccc(C#N)cc2)C1=O | 88.7%
93 | CCOc1ccc(-n2cc(-c3ccccc3)c3c(=O)[nH]cnc32)cc1 | 84.8%
94 | CCOc1ccc(N2CC(=O)Nc3ccccc3NCC2=O)cc1 | 89.6%
95 | Cc1ccccc1-c1nc2cc(N)ccc2o1 | 89.9%
96 | O=C([O-])c1ccccc1-[n+]1c(-c2ccccc2)cc(-c2ccccc2)cc1-c1ccccc1 | 101%
97 | Cc1nc(-c2ccc(Cl)cc2)sc1C1(C)CC(c2ccc(C#N)cc2)=NO1 (configuration not stated) | 88.5%
98 | CCOc1cc(C(=O)OCc2ccc(C(=O)OC)o2)cc(Br)c1OC | 96.5%
99 | Cc1ccc(-c2ccnc(=S)[nH]2)cc1 | 97.5%
100 | CC12CN3CCN(CC(C3)/C1=N\NC(=O)Nc1cccc(Cl)c1)C2 | 99.4%
101 | CNC(CC(C)C)C(=O)NC1C(=O)NC(CC(N)=O)C(=O)NC2C(=O)NC3C(=O)NC(C(=O)NC(C(=O)O)c4cc(O)cc(O)c4-c4cc3ccc4O)C(O)c3ccc(c(Cl)c3)Oc3cc2cc(c3OC2OC(CO)C(O)C(O)C2OC2C[C@](C)(N)C(O)C(C)O2)Oc2ccc(cc2Cl)C1O (some centres not stated) | 95.1%
102 | COc1cc(C)ccc1S(=O)(=O)N1CCN(C23CC4CC(CC(C4)C2)C3)CC1 | 87%
103 | Brc1ccc(-c2nc3ncccn3c2Nc2ccc3c(c2)OCCO3)o1 | 96.2%
104 | COC(=O)[C@@H](NC(=O)O[C@@H]1C(=O)c2ccc(OC)cc2O[C@H]1c1cccc(C(F)(F)F)c1)C(C)C | 84.6%
105 | Cc1ccn2nc(S(=O)(=O)Nc3c(F)cccc3F)nc2n1 | 97.5%
106 | Cc1ccc(OC(=O)CCN2C(=O)c3ccccc3C2=O)cc1C | 95.1%
107 | O=[N+]([O-])c1ccc(N2CCCCC2)s1 | 94.7%
